Data on 21 compounds can be found in PubChem BioAssay (EPA / NIEHS).

The source made the active and inactive calls. How the source made its calls: active means hit-call score of the fitted dose curve at least 0.9, where 1 is the maximum; inactive means score below 0.9.

The term AC50 denotes the concentration at which the activity in the assay is half-maximal.

Assay [1] in a line: ATG_E_Box_CIS: Attagene CIS-FACTORIAL HepG2 Assay for human Enhancer Box (E-box) (AID 2282936). The conditions noted are these: HepG2 E-box cis-reporter transcription, actives raise or lower the signal. The gist of the method:
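In this cell-based setup, HepG2 cells bearing transfected promoter-driven reporter units were exposed to chemicals for 24 h; reporter transcripts were amplified, 6-FAM-labelled, cut with HpaI and sized by capillary electrophoresis.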

Assay [2] in a line: ATG_M_61_CIS: Attagene CIS-FACTORIAL HepG2 Assay for M61 Transcription Factor (Internal Marker) (AID 2282937). The note with it: HepG2 Attagene CIS-FACTORIAL M61 internal marker reporter; actives raise or lower the signal. The gist of the method:
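This endpoint serves as an internal background control within a multiplexed HepG2 cis-reporter panel. Cells are exposed for 24 h; reporter mRNA is amplified, fluorescently labelled and sized by capillary electrophoresis, with DMSO as negative control.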

The nature of assay [3]: ATG_EGR_CIS: Attagene CIS-FACTORIAL HepG2 Assay for human Early Growth Response 1 (EGR1) (AID 2282938). The note with it: HepG2 Attagene CIS-FACTORIAL EGR reporter mRNA; actives raise or lower the signal. The gist of the method: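 HepG2, transient MRTU transfection (cis promoters), 24 h compound. RNA → RT (oligo-dT) → PCR → 6-FAM labelling → HpaI cut → CE fluorescence. Bidirectional fit, DMSO baseline.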

Assay [4] is described as follows: ATG_M_19_CIS: Attagene CIS-FACTORIAL HepG2 Assay for M19 Transcription Factor (Internal Marker) (AID 2282939). The conditions noted are these: HepG2 Attagene CIS-FACTORIAL M19 internal marker reporter; actives raise or lower the signal. In a few lines:
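Signals come from fluorescence of labelled reporter-specific PCR fragments resolved by capillary electrophoresis, following 24 h treatment of HepG2 cells transfected with cis-promoter reporter units; activity was fitted in both directions relative to DMSO.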

Assay [5] can be described thus: ATG_ERE_CIS: Attagene CIS-FACTORIAL HepG2 Assay for Estrogen Response Element (ERE) (AID 2282940). The conditions noted are these: HepG2 ERE cis-reporter, Attagene RNA transcript; actives raise or lower the signal. In a few lines:
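Fluorescence of capillary-separated, FAM-labelled reporter cDNA fragments indicates reporter mRNA levels in HepG2 cells exposed to chemicals for 24 h. Transient transfection with cis-regulated units; data fitted in both directions against DMSO.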

Assay [6] can be described thus: ATG_Ets_CIS: Attagene CIS-FACTORIAL HepG2 Assay for human Erythroblast Transformation Specific (ETS) (AID 2282941). The conditions noted are these: HepG2 ETS cis-reporter transcription, actives raise or lower the signal. The gist of the method:
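Multiplexed reporter transcript profiling: HepG2, 24 h treatment, total RNA to cDNA, PCR, 6-FAM labelling, HpaI cut, capillary electrophoresis. Gain- or loss-of-signal fitted against DMSO.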

Assay [7] in a line: ATG_FoxO_CIS: Attagene CIS-FACTORIAL HepG2 Assay for human Forkhead box O (FoxO) (AID 2282943). The note with it: HepG2 Attagene cis-reporter, FoxO element, mRNA; actives raise or lower the signal. In a few lines: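 Transfected HepG2 reporter cells exposed to test chemical for 24 h; reporter RNA measured by reverse transcription, PCR and fluorescent capillary electrophoresis; curves fitted for increases and decreases against DMSO.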

The nature of assay [8]: ATG_GATA_CIS: Attagene CIS-FACTORIAL HepG2 Assay for human GATA Binding Protein (AID 2282944). The conditions noted are these: HepG2 GATA cis-element reporter, Attagene multiplex mRNA; actives raise or lower the signal. In a few lines:
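After transfecting HepG2 cells with multiple cis-regulated reporter units, chemicals are dosed for 24 h; isolated RNA undergoes RT-PCR and fluorescent labeling before capillary electrophoresis, with activity expressed against DMSO.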

Assay [9] in a line: ATG_GLI_CIS: Attagene CIS-FACTORIAL HepG2 Assay for human Zinc Finger Protein GLI1 (AID 2282945). The note with it: HepG2, Attagene cis-factorial reporter mRNA, GLI element; actives raise or lower the signal. The gist of the method:
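Transiently transfected HepG2 cells report endogenous transcription factor activity via cis-element-driven reporter units. After 24 h compound exposure, reporter mRNA was measured by RT-PCR with capillary electrophoresis; bidirectional fitting against DMSO baseline.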

The target of assay [10] is Hepatocyte nuclear factor 3-beta (Homo sapiens) (UniProt Q9Y261). Nature of the assay: ATG_FoxA2_CIS: Attagene CIS-FACTORIAL HepG2 Assay for human Forkhead box A2 (FOXA2) (AID 2282942). The conditions noted are these: HepG2 cis-reporter transcription factor activity, 24 h; actives raise or lower the signal. The gist of the method:
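Cells: HepG2, transient multiplex reporter transfection. Exposure 24 h. Detection: reporter-specific RT-PCR, fluorescent labelling, restriction digest, capillary electrophoresis. Analysis: bidirectional curve fit, DMSO as negative control.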

Chain of Hepatocyte nuclear factor 3-beta (Homo sapiens) (Q9Y261 whole entry, looked up): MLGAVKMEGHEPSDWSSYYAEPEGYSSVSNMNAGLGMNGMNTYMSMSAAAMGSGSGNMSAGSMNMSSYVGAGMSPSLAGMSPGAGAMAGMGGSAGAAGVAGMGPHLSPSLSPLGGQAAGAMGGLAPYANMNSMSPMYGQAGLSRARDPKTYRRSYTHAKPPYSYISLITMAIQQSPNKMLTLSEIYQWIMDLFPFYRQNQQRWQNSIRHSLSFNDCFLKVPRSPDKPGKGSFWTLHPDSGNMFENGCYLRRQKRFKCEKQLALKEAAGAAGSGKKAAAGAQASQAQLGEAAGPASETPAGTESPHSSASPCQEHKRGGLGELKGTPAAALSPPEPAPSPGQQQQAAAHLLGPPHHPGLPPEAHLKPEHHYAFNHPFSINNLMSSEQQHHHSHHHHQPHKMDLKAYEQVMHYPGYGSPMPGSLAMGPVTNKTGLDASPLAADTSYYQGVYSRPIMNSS

In the case of `O=C(O)CCSCCC(=O)O`, the result in assay [1], in [2], in assay [3], in assay [4], in assay [5] and in [6] was inactive. The call in assay [7], in [8] and in [9] was inactive.

For the compound `CC(C)c1ccc(C(C)C)cc1`, the result in assay [1], in [2], in [3], in assay [4], in [6] and in [10] was inactive. The outcome in assay [7] and in assay [9] was inactive. Moreover, the AC50 in [5] was 155 µM (active).

For the compound `CC(C)(N)CO`, the outcome in assay [1], in assay [2], in assay [3], in assay [4], in assay [5] and in assay [6] was inactive. Besides, the outcome in [10], in assay [7] and in [9] was inactive.

As for `O=C(O)CCCCC1CCSS1` (configuration not stated), the result in assay [1], in assay [2], in assay [3], in [4], in assay [5] and in assay [6] was inactive. Further, the outcome in [10], in [7], in assay [8] and in assay [9] was inactive.

On to `OCc1cccnc1`, for which the outcome in assay [1], in [2], in assay [3], in [4], in assay [5] and in assay [6] was inactive. The compound was classed as inactive in assay [10], in [7] and in assay [9].

Consider `Clc1cccc(Cl)n1`, for which the result in assay [1], in [2], in assay [3], in [4], in [5] and in [6] was inactive. Moreover, the outcome in assay [10], in assay [7] and in assay [9] was inactive.

Regarding `COc1ccnc(CS(=O)c2nc3cc(OC(F)F)ccc3[nH]2)c1OC` (configuration not stated), the outcome in [1], in [2], in [3], in assay [4], in assay [5] and in assay [6] was inactive. Further, the compound was called inactive in [7], in [8] and in assay [9].

For `O=Cc1ccc(Cl)c([N+](=O)[O-])c1`, the half-maximal activity concentration (AC50) was 47.7 µM (active) in [1]; 129 µM (active) in [3]; 134 µM (active) in assay [6]; 145 µM (active) in [10]; 165 µM (active) in assay [9]. Moreover, the outcome in assay [2], in [4] and in assay [5] was inactive.

Turning to `CC(C)(C)c1n[nH]c(=S)n(N)c1=O`, the outcome in assay [1], in [2], in [3], in [4], in assay [5] and in assay [6] was inactive. Also, the compound was called inactive in [7], in assay [8] and in assay [9].

`COC(=O)Cc1cccc2ccccc12`: the result in [1], in [2], in assay [3], in assay [4], in assay [5] and in [6] was inactive. The call in assay [7], in assay [8] and in assay [9] was inactive.

With `COc1ccc(Nc2ccccc2)c(C)c1`, the outcome in [1], in [2], in assay [3], in assay [4], in assay [6] and in assay [10] was inactive. Besides, the result in assay [7] and in [9] was inactive. Further, the half-maximal activity concentration (AC50) in assay [5] was 19.6 µM (active).

As for `CCC(C(=O)NC(N)=O)c1ccccc1` (configuration not stated), the outcome in assay [1], in assay [2], in [3], in assay [4], in assay [5] and in assay [6] was inactive. For the same compound, the compound was classed as inactive in assay [7], in assay [8] and in [9].

For the compound `C[C@H]1C[C@H]2[C@@H]3CCC4=CC(=O)C=C[C@]4(C)[C@@]3(F)[C@@H](O)C[C@]2(C)[C@@]1(O)C(=O)COP(=O)(O)O`, the outcome in assay [1], in [2], in assay [3], in assay [4], in assay [5] and in assay [6] was inactive. Moreover, the result in assay [10], in assay [7] and in assay [9] was inactive.

For the compound `CC(=O)OCCC(C)CC(C)(C)C` (configuration not stated), the outcome in assay [1], in assay [2], in [3], in assay [4], in [5] and in [6] was inactive. The outcome in assay [7], in assay [8] and in assay [9] was inactive.

In the case of `OCCOCCOCCOCCO`, the result in assay [1], in assay [2], in assay [3], in [4], in assay [5] and in assay [6] was inactive. Also, the compound was called inactive in [10], in [8] and in assay [9].

As for `C=C(C)C(=O)NCCCN(C)C`, the result in assay [1], in [2], in assay [3], in [4], in [6] and in assay [10] was inactive. The call in assay [7], in assay [8] and in assay [9] was inactive.

With `CN(C)C(=N)N=C(N)N`, the result in assay [1], in assay [2], in assay [3], in [4], in assay [6] and in [10] was inactive. In addition, the compound was called inactive in assay [7], in assay [8] and in [9].

With `Cc1ccc(C(=O)O)o1`, the outcome in [1], in assay [2], in assay [3], in assay [4], in assay [6] and in [10] was inactive. The call in [7], in assay [8] and in assay [9] was inactive.

On to `OC1C(O)C(O)C(O)C(O)C1O` (configuration not stated), for which the outcome in assay [1], in assay [2], in [3], in [4], in assay [5] and in assay [6] was inactive. Besides, the compound was classed as inactive in assay [9].

`CCCC/C=C\CCCCCCCCCC=O`: the result in assay [1], in [2], in assay [3], in [4], in [6] and in [10] was inactive. In addition, the call in [7], in assay [8] and in assay [9] was inactive.

For `CCc1ccc(C=O)cc1`, the outcome in assay [1], in [2], in assay [3], in assay [4], in assay [6] and in assay [10] was inactive. Further, the result in assay [7], in assay [8] and in [9] was inactive.
